# From PubChem
# Shown are actives, neighbours in structure and some others; about 5.4% of the full set was active somewhere.
# HSF1 activator = increases HSF-1 driven luciferase reporter signal. hit rate 1.7% among 300,000. NIH3T3-HGL HSF-1 luciferase reporter, MG132, 8 h; 100% = twice DMSO control signal. activation, % at 9 µM;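 active means mean replicate activation of at least 50% with a set share of replicates each reaching 50%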;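 further: 0% = median of the neutral control wells and 100% = twice that signal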
# FXN GAA850 act = increases GAA850 frataxin promoter reporter activity; HEK293 lucGAA850 FXN promoter luciferase reporter, 24 h; percent of 10 µM SAHA response; activation, % at 6 µM; hit rate 0.56% among 360,000; AID 540364;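 active means activation above the average of all compounds screened plus 3 SD, cutoff fixed separately per campaign, cut at about 7.5% in these data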;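 further: 0% = DMSO wells and 100% = 10 µM SAHA wells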
# AHR act = human AHR activation. P35869. hit rate 2.5% among 320,000. AID 2796. activation, % at 5 µM. AHR-responsive luciferase reporter cells, luminescence; in the data active means activation above about 47%;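 further: 0% = vehicle wells and 100% = reference agonist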
# Target sequence (P35869 whole entry, looked up): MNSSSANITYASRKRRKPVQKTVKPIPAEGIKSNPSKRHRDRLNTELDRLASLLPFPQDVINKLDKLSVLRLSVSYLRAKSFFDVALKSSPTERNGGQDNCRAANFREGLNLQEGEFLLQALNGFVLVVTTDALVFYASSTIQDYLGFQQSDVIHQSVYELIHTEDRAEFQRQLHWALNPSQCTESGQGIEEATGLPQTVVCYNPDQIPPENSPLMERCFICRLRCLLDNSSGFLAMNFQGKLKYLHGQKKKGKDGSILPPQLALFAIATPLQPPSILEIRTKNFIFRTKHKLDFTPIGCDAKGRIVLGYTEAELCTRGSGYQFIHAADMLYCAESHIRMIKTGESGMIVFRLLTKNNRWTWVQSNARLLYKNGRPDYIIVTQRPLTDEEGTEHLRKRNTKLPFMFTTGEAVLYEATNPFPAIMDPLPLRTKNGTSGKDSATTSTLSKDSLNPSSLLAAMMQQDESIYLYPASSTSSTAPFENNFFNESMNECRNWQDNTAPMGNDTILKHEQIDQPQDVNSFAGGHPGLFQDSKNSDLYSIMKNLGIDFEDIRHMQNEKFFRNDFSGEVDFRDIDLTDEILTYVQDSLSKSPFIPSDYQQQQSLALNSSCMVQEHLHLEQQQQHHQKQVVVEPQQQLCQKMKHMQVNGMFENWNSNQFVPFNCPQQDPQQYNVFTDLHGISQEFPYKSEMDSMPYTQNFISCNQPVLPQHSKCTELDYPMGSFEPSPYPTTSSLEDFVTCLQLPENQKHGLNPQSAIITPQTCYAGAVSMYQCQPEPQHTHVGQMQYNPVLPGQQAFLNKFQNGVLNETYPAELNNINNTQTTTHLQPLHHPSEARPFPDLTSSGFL
# NR0B1 inh = inhibitors of human orphan nuclear receptor DAX1 (NR0B1) | P51843 | HEK293 Gal4-DAX1 luciferase reporter, luminescence | inhibition, % at 6.75 µM | hit rate 0.99% among 340,000 | AID 504766;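 active means inhibition above the mean over all tested compounds plus 3 SD, cut at about 4.2% in these data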;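 further: 0% = DAX1-transfected cells with DMSO and 100% = empty-vector control cells with DMSO; inhibition shows as a rise in luminescence from relieved DAX1 repression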
# HSF1 inh = HSF1 inhibition; NIH3T3-HGL HSE-luciferase, MG132-induced, luminescence 8 h; hits give low values; AID 2098; activity change, negative = inhibition, % at 7.5 µM (by protocol); hit rate 0.77% among 300,000;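 active means more than half of replicate wells show activity change below -50%, luminescence cut by over half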;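 further: luciferase reports HSF-1 transcriptional activity via heat shock element; 0% = median of DMSO wells and -100% = zero luminescence signal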
# GAA30 counter = counter-screen for GAA850 frataxin promoter activators: GAA30 promoter activation. shares compounds with FXN GAA850 act. HEK293 lucGAA30 FXN promoter luciferase, 24 h; DMSO = 0%, 5 µM ipriflavone = 100%. activation, % at 6 µM. hit rate 66% among 1,900;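 active means mean activation above the mean of solvent-only control wells plus 3 SD, cut at about 22% in these data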;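 further: counterscreen of GAA850 promoter hits where activity marks nonselective or luminescence artifacts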
# FXN GAA850 conf = GAA850 FXN promoter activation confirmation; HEK293 lucGAA850 FXN promoter luciferase reporter, 24 h; 100% = activation by SAHA; activation, % at 6 µM; shares compounds with FXN GAA850 act; hit rate 86% among 1,900;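 active means mean activation above a set limit taken from the primary screen, cut at about 8% in these data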;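 further: 0% = DMSO wells and 100% = 10 µM SAHA wells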
# Starred values were filed as active, the others as inactive; ? = inconclusive; . = not tested or not shown.
SMILES,HSF1 activator,FXN GAA850 act,AHR act,NR0B1 inh,HSF1 inh,GAA30 counter,FXN GAA850 conf
CCCC(=O)Nc1cc2c(cc1C(=O)c1ccccc1)OCCO2,-10.1,-0.3,9.1,-0.4,-7.9,.,.
Cc1ccc(/C=N/NC(=O)c2ccc(Cn3cc([N+](=O)[O-])cn3)o2)cc1,10.7,4.3,30.9,-0.5,2.0,.,.
Cc1cc(OCC(=O)N(Cc2cccs2)C2CCS(=O)(=O)C2)ccc1Cl (stereo unspecified),-8.6,1.5,8.4,0.7,3.7,.,.
O=C(c1cc2ccccc2o1)c1cccs1,22.1,8.3*,20.6,2.9,22.3,116.9*,40.2*
N#Cc1cc(Oc2cccc3cccnc23)c(-n2nnc3ccccc32)cc1C#N,211.0*,7.7*,21.9,-2.1,182.7,-1.5,15.1*
O=C1C2C3C=CC(C3)C2C(=O)N1c1cccc2ccccc12 (stereo unspecified),11.7,1.2,3.0,1.3,0.9,.,.
Cc1cc(-c2cc(C(=O)NCc3ccccc3)on2)nc(S(C)(=O)=O)n1,19.9,9.7*,0.5,-0.4,19.9,50.4*,26.3*
O=C(NC1CC2CCC(C1)N2Cc1ccccc1)c1ccccc1Cl (stereo unspecified),1.7,0.5,2.4,2.6,-5.1,.,.
O=C(Nc1ccncc1)C1CCC(CNS(=O)(=O)c2cccc3nsnc23)CC1 (stereo unspecified),1.8,-1.4,10.9,-2.5,-6.1,.,.
CCN(CC)S(=O)(=O)c1ccc(C(=O)OCCN2C(=O)c3cccc4c(N5CCOCC5)ccc(c34)C2=O)cc1,0.8,8.5*,3.8,0.0,-1.8,20.6,6.0
COCCCN=C1NN=C(c2cc(C)n(-c3ccccc3)c2C)CS1,-14.9,1.6,11.6,0.5,-18.9,.,.
O=C(CSc1ccc2ccccc2c1)NCCc1ccc(O)c(O)c1,11.2,12.9*,0.2,-1.6,-3.5,43.3*,12.9*
CC1(C)CC2CC(C)(CN2S(=O)(=O)c2ccccc2[N+](=O)[O-])C1 (stereo unspecified),.,-0.3,-1.7,-0.9,.,.,.
CON(C)c1nc(OCCNC(=O)OCc2ccc(Cl)cc2C)nc(N(C)C)n1,-5.1,11.9*,-1.4,-0.8,2.5,20.5,6.2
Cn1cccc1/C=C1\CCC/C(=C\c2cccn2C)C1=O,73.7*,12.3*,0.9,4.1,45.4,98.9*,38.8*
N#C/C(=C\c1cn(Cc2ccc(F)cc2)c2ccccc12)C(=O)NCc1ccco1,15.5,-0.3,9.3,-0.2,-2.3,.,.
CN(c1ccccc1)c1ccc(/C=N/N2CCOCC2)cc1,60.9*,7.9*,2.2,5.8*,18.9,113.7*,36.4*
CN(CC(=O)Nc1c(Cl)cccc1Cl)CC(=O)N1CCc2ccccc21,.,0.1,.,-0.3,.,.,.
CC(C)CCN(C(=O)C1=COCCO1)c1c(N)n(Cc2ccccc2)c(=O)[nH]c1=O,-2.2,0.8,0.3,0.2,2.4,.,.
CCOC(=O)c1sc(Nc2nc3c(F)cccc3s2)cc1C,?,10.7*,52.5*,0.5,45.3,105.9*,41.8*
Cc1cccnc1Nc1nc(-c2ccc(O)c(O)c2)cs1,18.9,13.9*,2.6,1.5,-2.9,106.7*,50.5*
COc1cccc(CN2CC(C(=O)NCCSc3nnnn3C)CCC2=O)c1 (stereo unspecified),-3.1,0.7,-1.0,2.4,0.3,.,.
CNc1ccc(Cl)nn1,6.3,2.0,1.2,1.0,-2.2,.,.
CC[C@@]12C(=O)N(c3cccc(F)c3)C(=O)N1[C@H](c1ccc(OC)cc1)[C@@H]1C(=O)N(C(C)(C)C)C(=O)[C@@H]12,-8.9,11.4*,-0.7,-1.2,1.1,43.3*,17.8*
Cc1cccc(N=Nc2ccc(O)c3ncccc23)c1,240.8*,12.4*,70.3*,-0.9,230.3,-101.7,-32.0
SMILES,HSF1 activator,FXN GAA850 act,AHR act,NR0B1 inh,HSF1 inh,GAA30 counter,FXN GAA850 conf
Cc1ccc(NC(=S)N/N=C/c2c(C)[nH]c3ccccc23)cc1,45.4,7.9*,75.3*,-0.2,16.6,30.8*,20.6*
C/C(=N\Nc1nc2ccccc2[nH]1)c1ccc(C)o1,37.9,8.4*,76.5*,0.5,15.1,120.7*,36.1*
O=c1[nH]c(=O)n(C2OC(CO)C(O)C2O)cc1F (stereo unspecified),.,19.2*,.,-3.1,.,6.7,78.3*
Cc1ccc(NC(=O)Nn2cnnc2)cc1Cl,3.4,0.8,-1.2,0.8,6.0,.,.
COc1ccc(NC(=O)C2CCCN2S(=O)(=O)c2ccc3c(c2)CCC(=O)N3)cc1 (stereo unspecified),-0.4,0.4,-1.5,2.0,0.6,.,.
CC(=O)N1/C(=C/c2ccc(N(C)C)cc2)C(=O)c2ccccc21,-7.3,-1.9,.,-5.5,-7.5,.,.
CCc1nn(C(CC)C(=O)NCCc2ccc(OC)cc2OC)c(=O)c2cc3occc3n12 (stereo unspecified),28.5,10.1*,6.7,0.4,12.3,12.7,9.5*
N/C(=N\OC(=O)Cc1ccc(Cl)cc1)c1ccccn1,8.1,2.6,0.5,1.0,5.6,.,.
O=C1[C@H]2[C@@H](C(=O)N1c1cccc3ccccc13)C1(C(=O)c3ccccc3C1=O)N1CCC[C@@H]21,12.6,9.4*,5.4,-1.3,0.7,37.4*,15.9*
CS(=O)(=O)c1ccc(Cl)c(NC(=O)CSc2nnc(-c3cccs3)n2N)c1,.,-1.1,1.2,0.0,.,.,.
COc1ccccc1CCNC(=O)c1ccc(OC)c(OC2CCN(C(C)C)CC2)c1,16.7,0.0,4.1,0.0,-9.5,.,.
O=C1Nc2ccc(Cl)cc2C(=O)C1(F)c1ccccc1 (stereo unspecified),-12.1,1.6,41.0,.,-6.9,.,.
c1cnc2c(SCc3ccc(-c4nnco4)cc3)cccc2c1,38.5,8.4*,0.1,0.0,11.1,73.9*,26.6*
Cc1ccc(NC(=O)CN(C)S(=O)(=O)c2ccc(Br)s2)cc1F,-10.6,-0.4,1.0,0.0,-4.6,.,.
CS(=O)(=O)c1ccc(C(=O)OCc2nnc(-c3ccccc3)o2)cc1[N+](=O)[O-],225.1*,8.5*,.,-0.7,178.4,-16.8,70.3*
O=C(O)COc1ccc(/C=C/c2nc3ccc([N+](=O)[O-])cc3s2)cc1,-3.1,-0.1,0.5,0.2,0.8,.,.
Cc1c(C(=O)NCc2cccs2)oc2ccc(Br)cc12,21.2,2.9,8.0,3.1,19.0,.,.
CCC(C)N(C(=O)CSc1nncn1C)C1CCS(=O)(=O)C1 (stereo unspecified),.,-1.1,1.2,0.1,.,.,.
Cc1cc(O)c(NC(=O)c2cccc([N+](=O)[O-])c2)cc1C,-5.0,7.6*,15.2,3.8,2.9,91.1*,30.5*
Cc1cccnc1NC(=S)NC(=O)/C=C/c1ccco1,?,1.0,16.6,2.0,33.6,.,.
O=C(N/N=C/C(Br)=C\c1ccccc1)c1n[nH]c2c1CCC2,210.9*,17.1*,39.2,-0.8,210.2,29.3*,68.4*
CCCC[n+]1c(-c2ccc(Cl)cc2Cl)csc1Nc1ccccc1,24.4,2.1,2.6,-0.4,-1.9,.,.
